From PubChem BioAssay
CYP2C19 inh – inhibitors of human CYP2C19. CYP2C19 Supersomes, luciferin-H EGE luminescence, 30 min. inhibition, % at 5 µM. 21% of 96,000 active. AID 778;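 active means CYP2C19 inhibition above a set limit at 5 µM in the primary screen, cut at about 50% in these data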;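 further: plate controls were negative control wells for no effect and 2.5 mM tranylcypromine positive control for full effect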
sEH act – increases human soluble epoxide hydrolase activity. 0.04% of 91,000 active. purified human sEH enzymatic activity, activator screen. AID 717. activation, % at 2 µM; in the data active means activation above about 37%
sEH inhibitor – soluble epoxide hydrolase (human) inhibition; P34913; recombinant human sEH enzymatic activity assay; inhibition, % at 2 µM; 0.34% of 91,000 active; AID 707; in the data active means inhibition above about 80%
CYP2C9 inhib – blocks human cytochrome P450 2C9; 20% of 96,000 active; AID 777; inhibition, % at 5 µM; CYP2C9 Supersomes, luciferin-H conversion, luminescence;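 active means blocking of liver enzyme CYP2C9 beyond about 50% at 5 µM, limit read from the data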
Target sequence (P11712 whole entry, looked up): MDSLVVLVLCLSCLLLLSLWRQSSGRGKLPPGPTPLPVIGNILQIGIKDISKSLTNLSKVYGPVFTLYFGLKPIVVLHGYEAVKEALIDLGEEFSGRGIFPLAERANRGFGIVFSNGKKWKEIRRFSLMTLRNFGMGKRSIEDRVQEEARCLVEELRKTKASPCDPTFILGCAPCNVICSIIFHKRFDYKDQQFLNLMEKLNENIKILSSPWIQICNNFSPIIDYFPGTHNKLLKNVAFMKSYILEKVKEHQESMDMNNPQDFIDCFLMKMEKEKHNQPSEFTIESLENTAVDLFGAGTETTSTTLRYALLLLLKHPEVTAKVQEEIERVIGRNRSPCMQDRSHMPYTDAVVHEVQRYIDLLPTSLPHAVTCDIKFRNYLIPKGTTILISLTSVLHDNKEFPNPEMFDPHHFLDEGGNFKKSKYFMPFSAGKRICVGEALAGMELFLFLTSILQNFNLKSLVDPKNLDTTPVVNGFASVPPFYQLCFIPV
CYP2C19 act – increases human CYP2C19 enzyme activity. P33261. recombinant CYP2C19, luciferin-H EGE luminescence; hits give high values; 0 = fully inhibited enzyme, 1 = untreated enzyme. activation factor at 5 µM. 96,000 tested, under 10 active;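 active means activation factor of at least 2 at 5 µM in the primary screen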;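 further: 0 = wells with 2.5 mM tranylcypromine and 1 = vehicle-only wells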
CYP2C9 act – activators of human CYP2C9; P11712; recombinant CYP2C9, luciferin-H conversion, luminescence; hits give high values; factor 1 = untreated enzyme, 0 = blocked; activation factor at 5 µM; 1.4% of 96,000 active; AID 1024;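 active means activation factor of 2 or more for CYP2C9 at a 5 µM dose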;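 further: 0 = sulfaphenazole-blocked wells and 1 = vehicle-only wells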
* = called active by the depositor; · = no result shown. This is a sample that favours compounds with a hit; in the whole collection about 27% have one here.

SMILES	CYP2C19 inh	sEH act	sEH inhibitor	CYP2C9 inhib	CYP2C19 act	CYP2C9 act
O=C(C1CC1)N1CCc2cc(Br)cc(S(=O)(=O)N3CCCCCC3)c21	90.2*	·	·	21.3	0.1	0.8
CCOC(=O)c1ccccc1NC(=O)Cn1cnc2c1c(=O)n(C)c(=O)n2C	18.7	-4.9	5.2	28.1	0.8	0.7
CC(C)c1ccc(-c2noc(C3CCCN(C(=O)c4ccc(F)cc4F)C3)n2)cc1 (stereo not given)	81.8*	-14.8	16.6	90.1*	0.2	0.1
Cc1n[nH]c(C)c1S(=O)(=O)N1CCCC(C(=O)N2CCc3ccccc32)C1 (stereo not given)	62.2*	6.8	-3.7	39.3	0.4	0.6
Cc1cc(C)n2cc(CSC3=NCCS3)nc2n1	-9.6	-0.4	1.4	-32.8	1.1	1.3
CN(CCCNC(=O)c1cccn2c(=O)c3ccccc3nc12)Cc1ccccc1	38.2	10.7	-9.9	26.1	0.6	0.7
CC1CCCC(NC(=O)CCCn2c(=O)[nH]c3cc(Cl)ccc3c2=O)C1C (stereo not given)	20.1	-35.0	33.1	44.4	0.8	0.6
O=C(CSc1nnc2ccccn12)Nc1ccccc1C(=O)NC1CC1	-5.4	13.5	-11.4	2.9	1.1	1
O=C(NCCN1C(=O)C2C3C=CC(C3)C2C1=O)Nc1ccccc1 (stereo not given)	69.6*	·	·	19.1	0.3	0.8
O=C(N/N=C/c1ccc(Cl)cc1Cl)Nc1ccccc1	35.1	-37.3	39.1	23.8	0.6	0.8
CCOC(=O)c1nn(-c2ccc(C)cc2)c(C)c1C(C)=O	87.6*	-5.8	7.5	1.4	0.1	1
CCCCC(=O)Nc1nn(CC(C)C)c2nc3ccccc3cc12	29.6	5.2	-7.8	28.6	0.7	0.7
COc1ccc(C(=O)N(C(C)C)C(C)C)c(OC)c1	4.4	10.5	-11.2	9.9	1	0.9
O=C(c1cc(-c2ccc3c(c2)OCO3)on1)N1CCN(c2ccccc2)CC1	10.5	·	·	50.5*	0.9	0.5
COc1ccc(CN(C2CCCC2)S(=O)(=O)c2ccc(-n3cnnn3)cc2)cc1OC	·	1.2	-3.2	·	·	·
COc1cc(-c2nn3c(-c4ccco4)nnc3s2)cc(OC)c1OC	0.6	·	·	27.8	1	0.7
O=C(O)CC(=O)Nc1ccccc1C(=O)O	-2.9	-6.3	5.8	-21.7	1	1.2
O=C(CN1C(=O)c2cccc3cccc1c23)N1CCc2ccccc2C1	63.8*	-4.3	1.0	-78.4	0.4	1.8
COc1cc(C(=O)N2CCC(n3cnc4cc(F)ccc43)CC2)cc(OC)c1OC	12.5	-3.4	6.2	9.3	0.9	0.9
COC(=O)c1cnn(-c2nc3c(C)cccc3s2)c1C	-0.6	-0.4	2.2	-12.0	1	1.1
Cc1csc(NC(=O)CN(C)S(=O)(=O)c2cccc3cccnc23)n1	90.6*	8.3	-9.7	84.2*	0.1	0.2
CC(=O)Nc1ccc(S(=O)(=O)Nc2nc3ccccc3s2)cc1	33.2	11.2	-13.1	61.7*	0.7	0.4
CCOC(=O)c1c(C)[nH]c2cc(Br)c(O)cc12	68.2*	·	·	68.4*	0.3	0.3
CC(C)Oc1ccc(C(CC(=O)O)NC(=O)c2cccs2)cc1 (stereo not given)	-7.4	-8.6	6.0	54.7*	1.1	0.5
O=C(c1cccs1)N1CCN=C1SCc1cccnc1	55.4*	-4.6	7.4	25.1	0.4	0.7
SMILES	CYP2C19 inh	sEH act	sEH inhibitor	CYP2C9 inhib	CYP2C19 act	CYP2C9 act
CN(CC(=O)NC1CCCCCC1)S(=O)(=O)c1ccc2c(c1)n(C)c(=O)c(=O)n2C	-8.3	-17.0	16.2	-3.6	1.1	1
COc1cc(-n2c(C)nc3cc(C(=O)N4CCOCC4)ccc32)cc(OC)c1OC	-14.3	·	·	-13.4	1.1	1.1
COc1ccc(C(=O)/C=C/N2CCCCC2)cc1OC	3.6	·	·	-159.4	1	2.6*
O=C(Nc1nnc(Cc2ccccc2)s1)c1ccco1	1.9	-9.5	6.8	26.8	1	0.7
Cc1cc(OCC(=O)N2CCc3ccccc3C2)c2c(-c3ccccc3)cc(=O)oc2c1	86.4*	-4.0	6.2	96.7*	0.1	0
O=C1CC(=C2c3ccccc3-c3ccccc32)C(=O)N1CCN1CCN(c2cccc(Cl)c2)CC1	·	11.8	-12.6	·	·	·
O=C(Nc1ccc(-c2nc3ccccc3[nH]2)cc1)c1ccco1	66.4*	·	·	39.0	0.3	0.6
CCc1ccc(C(=O)NC(CC(C)C)C(=O)O)cc1 (stereo not given)	-13.7	-4.5	5.4	-27.1	1.1	1.3
O=C(c1ccco1)N1CCN(CCOCCOc2cccc3ccccc23)CC1	68.1*	9.2	-7.7	56.6*	0.3	0.4
CCN(CC)C(=O)C1CCCN(Cc2ccc3c(c2)OCO3)C1 (stereo not given)	-0.2	-3.9	5.8	-7.4	1	1.1
Cc1cc(NC(=O)CSc2nc3c(sc4ccccc43)c(=O)n2CCc2ccccc2)n[nH]1	94.2*	0.8	-3.5	36.1	0.1	0.6
CCc1cccc(CC)c1NC(=O)CSc1nnc(C(C)C)n1CC	1.2	4.3	-4.7	-13.6	1	1.1
CCCCn1nnnc1SCC(=O)Nc1ccc2c(c1)OCO2	42.0	-23.5	22.5	69.9*	0.6	0.3
COC(=O)C1=C(C)N(CC2CCCO2)C(=O)C1 (stereo not given)	16.7	-1.8	2.3	24.5	0.8	0.8
COc1ccccc1NS(=O)(=O)c1cccs1	80.9*	7.5	-7.4	-116.6	0.2	2.2*
Cn1c(SCC(=O)OCC(=O)c2ccccc2)nnc1-c1cccs1	27.3	10.5	-10.9	20.7	0.7	0.8
Brc1ccc(C2Nc3cccc4cccc(c34)N2)o1	71.0*	0.6	3.4	20.4	0.3	0.8
COc1ccccc1OCC(=O)Nc1ccc(O)cc1C(=O)O	-19.5	-0.6	2.0	13.6	1.2	0.9
COc1cc(NC(=O)c2cc3sccc3n2C)cc(OC)c1	86.0*	11.2	-10.7	79.9*	0.1	0.2
CN(C)c1nc(Cl)cc(N2CCOCC2)n1	3.3	17.4	-19.8	-71.3	1	1.7
CCCCCOC(=O)CSc1n[nH]c(=O)[nH]c1=O	15.3	-7.6	7.5	1.4	0.8	1
CSc1ccc(Cl)c(C(=O)OCC(=O)N2CCOCC2)c1	50.9*	0.9	-1.3	-67.1	0.5	1.7
Cc1ccc(C(=O)N2CCN(c3ccc(Cl)cc3)CC2)cc1	54.2*	9.1	-5.6	51.4*	0.5	0.5
Cc1cccc(/C=N/n2c(C)cc(C)c(C#N)c2=O)c1	·	-0.3	0.9	·	·	·
C=CCn1c(SCn2nnc3ccccc3c2=O)nc2scc(-c3cccs3)c2c1=O	36.3	·	·	72.5*	0.6	0.3
COc1ccc(-c2noc(CCC(=O)Nc3cc(OC)ccc3OC)n2)cc1	98.4*	-1.2	0.9	82.2*	0	0.2
